Test results from PubChem BioAssay (NCI).
About 83,000 compounds went through this panel and 20% of them were active in at least one assay; those are over-represented in the sample as a whole.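 Plates (96-well) were seeded with cells, treated with compound at one concentration, and incubated for 48 hours before percent growth was determined.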 A number with no mark means an inactive call. Activity calls are given as the source filed them. Rule for the calls: active = growth percent below 10; inactive = the rest.

Columns and labels:
Experiment in all cases: NCI-60 one-dose screen, 48 h (100 = growth as untreated, 0 = no growth, -100 = all killed)
SK-MEL-2 melanoma = conditions: 10 µM unless noted
SN12C renal = conditions: 10 µM unless noted
UO-31 renal = conditions: 10 µM unless noted
TK-10 renal = conditions: 10 µM unless noted
ACHN renal = conditions: 10 µM unless noted
CAKI-1 renal = conditions: 10 µM unless noted
HL-60(TB) leukemia = conditions: 10 µM unless noted
CCRF-CEM leukemia = conditions: 10 µM unless noted
MOLT-4 leukemia = conditions: 10 µM unless noted
SR leukemia = conditions: 10 µM unless noted
RPMI-8226 leukemia = conditions: 10 µM unless noted
OVCAR-8 ovarian = conditions: 10 µM unless noted
OVCAR-5 ovarian = conditions: 10 µM unless noted
OVCAR-4 ovarian = conditions: 10 µM unless noted
SK-OV-3 ovarian = conditions: 10 µM unless noted
IGROV1 ovarian = conditions: 10 µM unless noted
OVCAR-3 ovarian = conditions: 10 µM unless noted
HS 578T breast = conditions: 10 µM unless noted
A498 renal = conditions: 10 µM

| Compound | growth (SK-MEL-2 melanoma) | growth (SN12C renal) | growth (UO-31 renal) | growth (TK-10 renal) | growth (ACHN renal) | growth (CAKI-1 renal) | growth (HL-60(TB) leukemia) | growth (CCRF-CEM leukemia) | growth (MOLT-4 leukemia) | growth (SR leukemia) | growth (RPMI-8226 leukemia) | growth (OVCAR-8 ovarian) | growth (OVCAR-5 ovarian) | growth (OVCAR-4 ovarian) | growth (SK-OV-3 ovarian) | growth (IGROV1 ovarian) | growth (OVCAR-3 ovarian) | growth (HS 578T breast) | growth (A498 renal) |
| --- | --- | --- | --- | --- | --- | --- | --- | --- | --- | --- | --- | --- | --- | --- | --- | --- | --- | --- | --- |
| CC(=O)[O][Hg][O]C(C)=O | 90.3% | 106% | 96.9% | 138% | 108% | 92.3% | 35.2% | 27.8% | 84.8% | 11.9% | 90.1% | 98.7% | 115% | 94.3% | 97.8% | 53.2% | 34.5% | 106% | – |
| O=C(O)CNC(=O)C(Cl)(Cl)Cl | 111% | 100% | 87.6% | 95.6% | 92.7% | 89.1% | 80.8% | – | 91.7% | 89.8% | – | 90.3% | 97.1% | 99.5% | 108% | 100% | 108% | – | 96.2% |
| ClCCN(CCCl)Cc1ccc(Nc2ccnc3cc(Cl)ccc23)cc1 | -19.5% (active) | 18.8% | 34.6% | 59.5% | 5.15% (active) | -32.8% (active) | -38.6% (active) | – | -33.5% (active) | -15.9% (active) | 0.54% (active) | 37.9% | 74.1% | 48.2% | 53.5% | 55.4% | 39.7% | – | 77.1% |
| O=C1NC(=O)C(=Cc2cccn2CCCCCn2c3ccccc3c(=O)c3ccccc32)C(=O)N1 | 107% | 106% | 79.4% | 101% | 105% | 103% | – | 100% | 93.3% | 86.7% | 92% | 102% | 101% | 99.8% | 108% | 99.4% | 105% | 106% | 104% |
| COc1cc(/C=C\c2cc(OC)c(OC)c(OC)c2)cc(N/C=C\C(=O)c2cc(OC)c(OC)c(OC)c2)c1OC | 15.9% | 36.9% | 22.3% | 55.1% | 28.9% | – | – | 8.89% (active) | 28.7% | -5.44% (active) | 22.8% | 41.2% | 31.8% | – | 21.3% | 15.6% | 9.78% (active) | 1.26% (active) | -12.4% (active) |
| COC[C@@H]1C[C@@]2(C)[C@@H](CC[C@@H]3[C@@H]2CC[C@@]2(C)[C@H]3CC[C@]2(C)O)CC1=O | 83.2% | 107% | 91.1% | 85.2% | 92.6% | 94.4% | 78.6% | – | 90.4% | 83.7% | 84.5% | 95.8% | 97.9% | 101% | 98.7% | 98.9% | 106% | – | 111% |
| CNCc1cccnc1 | 112% | 111% | 93.9% | 113% | 106% | 92% | – | 96.6% | – | – | 101% | 103% | 114% | – | 106% | 114% | 115% | 107% | 104% |
| CCC1CN1CCCCN1CC1CC (stereo unspecified) | 118% | 95.2% | 92.6% | 104% | 100% | 99.6% | 123% | – | 108% | 104% | 102% | 101% | 102% | 102% | 110% | 102% | 107% | – | 115% |
| CC(C)CCC(=O)O[C@H]1CC[C@H]2[C@@H]3CCC4=CC(=O)CC[C@]4(C)[C@H]3CC[C@]12C | 115% | 107% | 82.1% | 100% | 98.5% | 88.5% | 108% | 104% | 96% | – | 98.6% | 104% | 93% | 103% | – | 96.3% | 97.9% | 86.9% | 77.2% |
